From PubChem BioAssay (NCATS) come the findings set out here.

Each structure is given as a SMILES string. Results filed as inconclusive are left out. A call without a number means that no potency is given here. The source made the active and inactive calls. Calls come from the whole dose curve; as a rule, active = well fitted cell-killing curve with a large enough effect; inconclusive = small, poorly fitted or top-dose-only effect; inactive = flat fitted curve, though single readings scatter.

This test is described as follows: Cellular viability qHTS for adrenocortical cancer (ACC) cell line NCI-H295R (AID 1963990). Note: nearly all actives have a fitted effect of over 60% in size. As to conditions: CellTiter-Glo ATP luminescence, 48 h; series mostly up to 46.1 µM. The gist of the method:
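CellTiter-Glo ATP luminescence, read 48 h after compound addition, measured viability of NCI-H295R adrenocortical cells grown serum-free with ITS. Final concentrations spanned up to 46 uM. Data normalized to DMSO and doxorubicin, fitted for IC50 and maximal response.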
On the technique in general: In qHTS, concentration-response curves come from the screen itself.
`Cc1cc(=O)n(-c2ccccc2)n1C`: the Potency result is “inactive”. In the case of `CCCC(=O)O[C@]1(C(=O)CO)CC[C@H]2[C@@H]3CCC4=CC(=O)CC[C@]4(C)[C@H]3[C@@H](O)C[C@@]21C`, the Potency result was “inactive”.

In the case of `CC(=O)OCC(=O)Nc1cc(C#N)cc(NC(=O)COC(C)=O)c1Cl`, the Potency entry is “inactive”.

In the case of `O=C(O)c1ccccc1OP(=O)(O)O`, the Potency entry is “inactive”. Same read-out and setting: next, `COCCc1ccc(OCC2CO2)cc1` (configuration not stated): “inactive”; `CCOc1cc2ncc(C#N)c(Nc3ccc(F)c(Cl)c3)c2cc1NC(=O)/C=C/CN(C)C`: 3.55 µM (active). The same measure, in the same setting: then `C[C@@H](O)[C@H]1C(=O)N2C(C(=O)O)=C(S[C@@H]3CN[C@H](C(=O)N(C)C)C3)[C@H](C)[C@H]12`, with “inactive”. On the same count and under the same terms, then `Cc1cc(NS(=O)(=O)c2ccc(N)cc2)nc(C)n1`, with “inactive”; and `NC(=O)CCCCC1CCSS1` (configuration not stated), with “inactive”. For the molecule `O=c1[nH]c(=O)n([C@H]2C[C@H](O)[C@@H](CO)O2)cc1Br`, the Potency entry is “inactive”. Still for that read-out and setting: next, `CCOc1ccc(C(=O)OCCN(CC)CC)cc1`: “inactive”; `NS(=O)(=O)c1ccc(Cl)c(S(N)(=O)=O)c1`: “inactive”. Still for that read-out and setting: then `COc1cc(C(=O)NCc2ccc(OCCN(C)C)cc2)cc(OC)c1OC`, with “inactive”.

Take `CCCN(CCC)CCc1cccc2c1CC(=O)N2`: the Potency result is “inactive”. Regarding `O=C(O)Cc1cccc(-c2cc(CCCCCCc3ccc(O[C@H]4O[C@H](CO)[C@@H](O)[C@H](O)[C@@H]4O)c(-c4cccc(CC(=O)O)c4)c3)ccc2O[C@H]2O[C@H](CO)[C@@H](O)[C@H](O)[C@@H]2O)c1`, the activity change, negative = viability loss was -4.2% [at 0.587 µM] (inactive).

Consider `O=C(c1ccco1)N1CCNCC1`, for which the Potency result is “inactive”. The same measure, in the same setting: next, `O=C(c1ccccc1)C(O)c1ccccc1` (configuration not stated): “inactive”.
